Activity data for 85 compounds are collected here from PubChem BioAssay AID1259318 (Sanford-Burnham Center for Chemical Genomics, 2017).

About 3,000 (0.81%) of roughly 370,000 compounds were called active. This excerpt belongs to a sample that is enriched for actives. Unmarked numbers belong to inactive results.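 The calls were made as follows: active = activity above about 14% (limit read from the data; passing the limit was not always enough); inactive = the rest.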

Nuclear receptor subfamily 1 group D member 1 (Homo sapiens), sequence (P20393 whole entry, looked up): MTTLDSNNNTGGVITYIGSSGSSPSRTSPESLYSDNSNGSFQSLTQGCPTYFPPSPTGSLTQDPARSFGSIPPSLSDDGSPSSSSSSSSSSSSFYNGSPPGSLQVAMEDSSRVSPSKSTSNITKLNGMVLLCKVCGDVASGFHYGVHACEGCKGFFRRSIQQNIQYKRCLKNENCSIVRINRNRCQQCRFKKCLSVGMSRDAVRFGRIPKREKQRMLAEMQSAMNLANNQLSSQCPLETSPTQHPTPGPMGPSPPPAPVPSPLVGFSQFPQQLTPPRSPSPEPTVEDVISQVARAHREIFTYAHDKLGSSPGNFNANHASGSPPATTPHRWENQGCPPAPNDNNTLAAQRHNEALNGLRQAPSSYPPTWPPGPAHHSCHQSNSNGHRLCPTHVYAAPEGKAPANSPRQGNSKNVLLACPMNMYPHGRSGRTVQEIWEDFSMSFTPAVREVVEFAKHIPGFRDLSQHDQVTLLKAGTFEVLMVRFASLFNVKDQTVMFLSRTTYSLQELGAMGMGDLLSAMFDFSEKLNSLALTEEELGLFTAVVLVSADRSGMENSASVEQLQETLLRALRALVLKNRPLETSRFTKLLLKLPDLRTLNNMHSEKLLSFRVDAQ

This assay addresses Nuclear receptor subfamily 1 group D member 1 (Homo sapiens) (UniProt P20393). In words: Rev-erbα–DNA interaction modulation – biochemical, FITC-DNA, fluorescence polarization, uHTS, primary screen (AID 1259318).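 Also: 0% = DMSO wells with 35 nM protein and 100% = DMSO wells with 750 nM protein.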 The settings on record: Rev-erbα–FITC-DNA binding, 90 min, at 10 µM, active compounds read high. On the technique in general: Fluorescence polarisation rises when a labelled molecule tumbles more slowly, as on binding a larger partner.
With `Cc1cc(C)c2nc(SCC(=O)N(C)C3CCS(=O)(=O)C3)cc(C)c2c1` (stereo not given), the activity was 64% (active). Next, `O=S(=O)(c1ccccc1)c1nc(Cc2ccccc2)oc1N1CCOCC1`: -4.54%; `O=C(NCc1cccnc1)c1ccc(CS(=O)(=O)c2ccc(Br)cc2)o1`: -2.47%; `CC1(C)Cc2nc3sc4c(SCC(=O)NC(c5ccccc5)c5ccccc5)ncnc4c3cc2CO1`: 199% (active). For the compound `CN(C(=O)COC(=O)Cn1cnc2c1c(=O)n(C)c(=O)n2C)C1(C#N)CCCCC1`, the activity was 0.32%.

For `O=C(COC(=O)Cn1cnc2ccccc21)Nc1cccc2c1C(=O)c1ccccc1C2=O`, the activity was -19.3%. Turning to `O=C(NC1CCC1)c1ccc(C#Cc2cccc(F)c2)c[n+]1[O-]`, the activity was 1.34%. For `Cc1cc(NCc2cccnc2)no1`, the activity was 2.81%. For the compound `Cc1nonc1NC(=O)CSc1nc2ccccc2cc1C#N`, the activity is 39.8% (active). Then `CC(C)CCn1c(=O)c2c(nc3n2CCCN3Cc2ccccc2)n(C)c1=O`, with -1.34%; and `CC(=O)c1c(N2CCOCC2)nc(=S)n(Cc2ccccc2)c1C`, with -2.43%; and `CCn1c(=O)n2n(c1=O)[C@@]1(C=C3CCCC[C@H]32)N=C(NC(=O)c2ccccc2)N(Cc2ccccc2)[C@H]1Cc1ccccc1`, with -9.89%. Then `CCn1c(SCC(=O)Nc2cccc(F)c2)nnc1-c1cc2cc(Br)ccc2o1`, with 56.3% (active); and `COc1cccc(-c2cc(CNC(=O)[C@@H](Cc3ccccc3)NC(=O)[C@H]3O[C@@H](n4cnc(C(N)=O)n4)[C@H](O)[C@@H]3O)no2)c1`, with 3.31%. Then `COc1cc2c(cc1OC)[C@@H](Cc1cc(OC)c(OC)c(OC)c1)[N+](C)(CCCOC(=O)CC/C=C/CCC(=O)OCCC[N+]1(C)CCc3cc(OC)c(OC)cc3[C@H]1Cc1cc(OC)c(OC)c(OC)c1)CC2` (stereo not given in full), with 4.74%; and `CCCCCCSc1ccc([C@@H]2[C@H]3C(=O)N(CC)C(=O)[C@H]3[C@]3(C(=O)OC)CCCCN23)cc1`, with -1.1%.

For the compound `Cc1cc(=O)oc2c(C(=O)c3ccccc3)c(OCC(N)=O)ccc12`, the activity was 1.4%. Then `O=C(Nc1nnc(-c2ccccc2F)s1)c1ccccc1F`, with 23.9% (active). Then `CN(C)S(=O)(=O)c1ccc(N2CCCC2)c(C(=O)NCc2ccccc2)c1`, with 5%. Then `CC(C(=O)O)c1ccc(C2CCCCC2)c2ccccc12` (stereo not given), with -0.34%; and `CC1(C)C(C=C(Cl)Cl)C1C(=O)N(Cc1ccc(Cl)cc1)C1CCS(=O)(=O)C1` (stereo not given), with 2.8%. As to `CC1OC(O[C@H]2/C=C/C=C/C=C/C=C/C=C/C=C/C=C/[C@H](C)[C@@H](O)[C@@H](C)[C@H](C)OC(=O)CC(O)CC(O)CCC(O)C(O)CC(O)CC3(O)C[C@H](O)C(C(=O)O)C(C2)O3)C(O)[C@H](N)C1O` (stereo not given in full), the activity is 1.39%. Next, `CCOC(=O)c1cn[nH]c1NC(=S)Nc1ccccc1`: -3.54%. Next, `COc1cc(OC)cc(C(=O)NCCSCc2ccc(Cl)cc2)c1`: -1.8%; `CCCc1nc2c(C)cc(-c3nc4ccccc4n3C)cc2n1Cc1ccc(-c2ccccc2C(=O)O)cc1`: 3.42%. For `CCOc1ccc2nc(Cl)c(C3CC(c4ccccc4)=NN3C(=O)c3cccs3)cc2c1` (stereo not given), the activity was 36% (active). Regarding `CN(C(N)=NC(=O)/C=C/c1ccccc1)C(C#Cc1ccccc1)Cc1ccccc1` (stereo not given), the activity is -4.88%. Regarding `COc1ccc(S(=O)(=O)N2CCN(c3ncnc4c(-c5ccccc5)nsc34)CC2)cc1`, the activity was 27.5% (active). Then `O=C(NCc1ccc(Cl)cc1)c1cc(=O)nc2sc(-c3ccccc3)nn12`, with 7.32%; and `CCN1C(=O)/C(=C\N2CCOCC2)SC1=S`, with 2.02%; and `CCOC(=O)c1cc(S(=O)(=O)NCCc2ccc(OC)c(OC)c2)cn1C`, with 1.86%. Then `CCCS(=O)(=O)NC(=O)C1(C)CCCN(C(=O)c2cccs2)C1` (stereo not given), with -2.98%; and `COc1ccc(-n2ncc3c(N4CCc5ccccc54)ncnc32)cc1`, with 56.3% (active); and `Cc1ccc2c(cnn2C(=O)CCC(=O)NC2CCCC2)c1`, with 8.51%. Then `CN(C(=O)COc1ncnc2c1cnn2-c1ccccc1)C1CCCCC1`, with 1.94%; and `CCc1cccc(NC(=S)N(CCN(C)C)C2CCN(C(C)C)CC2)c1`, with -2.21%. On to `CCOC(=O)N1CCN(c2cc(C)c([N+](=O)[O-])cc2F)CC1`, for which the activity is -1.95%. Then `Cc1cccc(Nc2nc3c(S(=O)(=O)c4ccccc4)nnn3c3ccccc23)c1C`, with 47.9% (active); and `CCCCN(CCCC)CCNC(=O)CN1C(=O)COc2ccc(S(=O)(=O)N3CCOCC3)cc21`, with 2.87%. Then `COC(=O)c1cnc(Nc2cc(C)ccc2OC)c2ccccc12`, with -1.59%. Next, `O=[N+]([O-])/C=C1\CCCCCN1`: -3.45%; `O=S(=O)(c1ccccc1)c1nc(-c2ccccc2F)oc1NCc1cccnc1`: -3.4%. For `O=C(Nc1cc(S(=O)(=O)N2CCOCC2)ccc1OCC(F)(F)F)c1ccc(N2CCCC2=O)cc1`, the activity is 3.86%. Next, `COc1ccc(CSc2nnc(-c3cccc(C)c3)n2C)cc1`: 9.69%; `Cc1ccc(-c2nc3c(Cl)cc(C(F)(F)F)cn3c2Cc2cccc(Cl)c2)cc1`: -1.02%; `C/C=C/C=C/C(=O)OCC(=O)Nc1ccc(Cl)cc1`: -1.79%. Consider `O=C(CN1CCC(NC(=O)NCc2ccccc2)CC1)Nc1ccc2c(c1)OCCO2`, for which the activity was -2.38%. Then `Cn1c(N)cc(-c2ccc(F)cc2)c(C#N)c1=O`, with -1.46%. Next, `COc1cccc(-n2c(SCC(=O)c3c[nH]c4ccccc34)nc3ccccc3c2=O)c1`: 69.3% (active); `CCc1cc(=O)oc2c(C)c(OCC(=O)N3CC[C@@]4(O)CCCC[C@H]4C3)ccc12`: 2.4%.

As for `O=C(Nc1ccc(F)cc1)C1CCCN(S(=O)(=O)c2ccc(-n3cnnn3)cc2)C1` (stereo not given), the activity was 4.65%.

`CCOC(=O)c1ccc(NC(=O)CCn2c(=O)oc3ccccc32)cc1`: the activity was -4.86%. Turning to `CC(C)(C)c1ccc(C(=O)Nc2cc(Cl)c(Br)cc2C(=O)O)cc1`, the activity is -8.64%. Next, `COc1ccc(N(Cc2ccc(N(C)C)cc2)C(=O)c2ccc(S(C)(=O)=O)cc2)cc1`: -2.66%.

With `CCOC(=O)c1c(NC(=O)CCCN2CCOCC2)sc2c1CC(C)(C)OC2`, the activity is 2.68%. Then `Cc1noc(C)c1CCC(=O)O`, with 4.26%; and `O=C(O)c1ccn(COc2ccc(Br)cc2)n1`, with -0.74%. Then `CCCCCCSc1ccc(-c2nc3ccc(Cl)cn3c2NCc2ccccc2)cc1`, with 24% (active); and `Cc1nc(Nc2ccccc2C)c2cnn(C)c2n1`, with 3.28%; and `CCOC(=O)c1c(C)[nH]c(C(=O)NCCN2CCOCC2)c1C`, with 1.96%. Next, `Cc1[nH]c2ccccc2c1C(=O)c1cc([C@H](NC(=O)OC(C)(C)C)C(C)C)sc1N`: 8.9%; `CC1CCCC(NC(=O)CSc2nccn2C)C1C` (stereo not given): -3.46%. On to `O=C(COc1ncnc2c(Cl)cc(Cl)cc12)N1CCN(S(=O)(=O)c2ccccc2)CC1`, for which the activity was 25.2% (active). For the compound `CCCCN(C)Cc1c(C)[nH]c2ccc(Cl)cc2c1=O`, the activity is 3.27%. As to `CC1=C(/C=C/C(C)=C/C=C/C(C)=C/C=C/C=C(C)/C=C/C=C(C)/C=C/C2=C(C)CCCC2(C)C)C(C)(C)CCC1`, the activity is -1.26%. On to `COCc1cc(C)nc(SCC(=O)Nc2cccc(C)c2)c1C#N`, for which the activity was 20.6% (active). Then `O=C(N/N=C/c1ccc(OCC2COCCO2)cc1)c1ccc(Br)cc1` (stereo not given), with -0.42%; and `O=C(O)CSCNC(=O)CC12CC3CC(CC(C3)C1)C2`, with 5.91%. Next, `COc1ccc(/C=C2\CC3(OC(C)=O)CCCN2C3)cc1` (stereo not given): 1.87%; `Cc1nc2c(c(C)nn2-c2ccccc2)c(C)c1C`: 9.78%. Next, `COc1ccc(CNC(=O)COC(=O)/C=C/c2ccc(S(=O)(=O)N3CCOCC3)cc2)cc1`: -0.37%; `CCCNC(=O)Nc1ccc2c(c1)C(=O)N(C)[C@H]1CC[C@H](CC(=O)NCC3CCCCC3)O[C@@H]1CO2`: 119% (active). In the case of `COc1ccc(-c2nn(C)c(=O)c3ccccc23)cc1CNC(=O)C1CCCCC1`, the activity is -3.48%. Next, `O=C(CS(=O)(=O)c1cn(Cc2cccc(F)c2)c2ccccc12)N1CCCCC1`: -9.9%; `CCC1(C)NC(=O)N(CC(=O)N2CCN(c3cccc(Cl)c3)CC2)C1=O` (stereo not given): -2.92%; `CCn1c(=O)c2ccccc2n(CC(=O)N2CCCc3ccccc32)c1=O`: -3.6%. Next, `CC(=O)c1ccc(S(=O)(=O)N2CCN(c3nc4c(C)c(C)ccc4cc3C#N)CC2)cc1`: 223% (active); `Cn1cnc([N+](=O)[O-])c1Sc1n[nH]c(N)n1`: -0.66%; `O=S(=O)(c1cccs1)N1CCCc2nc(-c3ccc(Br)cc3)ccc21`: 1.38%.

As to `COC(=O)C[C@H]1C[C@@H]2c3cc(N(C)C)ccc3O[C@@H]2[C@H](CO)O1`, the activity is 7.34%. Then `C=CCn1c(=NC(=O)c2ccc(S(=O)(=O)N3CCCC3)cc2)sc2cc(NC(C)=O)ccc21`, with 51.5% (active). Next, `O=C(COC(=O)c1cccc(Cl)c1Cl)NC1CCCCCC1`: -4.74%; `CCOC(=O)c1nnn(-c2nonc2OC)c1-c1ccccc1`: -1.38%. Next, `COc1ccc(O)c(C(=O)c2cnc3c(c2)c(-c2ccc(F)cc2)c(C#N)c(=O)n3C)c1`: -4.88%.

As for `CCc1ccc(S(=O)(=O)Nc2ccc(C)c(NS(C)(=O)=O)c2)cc1`, the activity was -7.94%.
